# In the supplement of paper PMC4466140:
# Key:
# Experiment in all cases: SPOT peptide array binding signal intensity (averaged, normalized) (arbitrary units (background-subtracted, floor 0; scale differs between SH3 domains)); higher = stronger binding of the SH3 domain to the peptide
# AgAbp1 = molecular target: AgAbp1
# Description: (§1)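 GST-tagged SH3 domains from S. cerevisiae (Sc), A. gossypii (Ag), C. albicans (Ca) and S. pombe (Sp) were incubated at 10 ug/ml overnight at 4 C on cellulose SPOT membranes carrying 292 synthetic 15-mer peptides mined from the S. cerevisiae proteome (cysteines replaced by serines). Binding was detected with anti-GST antibody, HRP secondary and chemiluminescence, quantified with Genespotter, and reported as normalized spot intensities averaged over biological replicates.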
# AgBbc1 = molecular target: AgBbc1
# Description: as §1
# AgBem1-D1 = molecular target: AgBem1-D1
# Description: as §1
# AgBzz1-D1 = molecular target: AgBzz1-D1
# Description: as §1
# AgBzz1-D2 = molecular target: AgBzz1-D2
# Description: as §1
# AgCyk3 = molecular target: AgCyk3
# Description: as §1
# AgFus1 = molecular target: AgFus1
# Description: as §1
# AgHof1 = molecular target: AgHof1
# Description: as §1
# AgHse1 = molecular target: AgHse1
# Description: as §1
# AgLsb1 = molecular target: AgLsb1
# Description: as §1
# AgLsb4 = molecular target: AgLsb4
# Description: as §1
# AgMyo5 = molecular target: AgMyo5
# Description: as §1
# AgNbp2 = molecular target: AgNbp2
# Description: as §1
# AgRvs167 = molecular target: AgRvs167
# Description: as §1
# AgSho1 = molecular target: AgSho1
# Description: as §1
# AgSla1-D1-D2 = molecular target: AgSla1-D1-D2
# Description: as §1
# AgSla1-D3 = molecular target: AgSla1-D3
# Description: as §1
# CaAbp1-D1 = molecular target: CaAbp1-D1
# Description: as §1
# CaAbp1-D2 = molecular target: CaAbp1-D2
# Description: as §1
# CaBbc1 = molecular target: CaBbc1
# Description: as §1
# CaBem1-D1 = molecular target: CaBem1-D1
# Description: as §1
# CaBzz1-D1 = molecular target: CaBzz1-D1
# Description: as §1
# CaBzz1-D2 = molecular target: CaBzz1-D2
# Description: as §1
# CaCyk3 = molecular target: CaCyk3
# Description: as §1
# CaFus1 = molecular target: CaFus1
# Description: as §1
# CaHof1 = molecular target: CaHof1
# Description: as §1
# CaHse1 = molecular target: CaHse1
# Description: as §1
# CaLsb1 = molecular target: CaLsb1
# Description: as §1
# CaLsb4 = molecular target: CaLsb4
# Description: as §1
# CaMyo5 = molecular target: CaMyo5
# Description: as §1
# CaNbp2 = molecular target: CaNbp2
# Description: as §1
# CaRvs167 = molecular target: CaRvs167
# Description: as §1
# CaRvs167-3 = molecular target: CaRvs167-3
# Description: as §1
# CaSho1 = molecular target: CaSho1
# Description: as §1
# CaSla1-D1-D2 = molecular target: CaSla1-D1-D2
# Description: as §1
# CaSla1-D3 = molecular target: CaSla1-D3
# Description: as §1
# ScAbp1 = molecular target: ScAbp1
# Description: as §1
# ScBbc1 = molecular target: ScBbc1
# Description: as §1
# ScBem1-D1 = molecular target: ScBem1-D1
# Description: as §1
# ScBzz1-D1 = molecular target: ScBzz1-D1
# Description: as §1
# ScBzz1-D2 = molecular target: ScBzz1-D2
# Description: as §1
# ScCyk3 = molecular target: ScCyk3
# Description: as §1
# ScFus1 = molecular target: ScFus1
# Description: as §1
# ScHof1 = molecular target: ScHof1
# Description: as §1
# ScHse1 = molecular target: ScHse1
# Description: as §1
# ScLsb1 = molecular target: ScLsb1
# Description: as §1
# ScLsb2 = molecular target: ScLsb2
# Description: as §1
# ScLsb3 = molecular target: ScLsb3
# Description: as §1
# ScLsb4 = molecular target: ScLsb4
# Description: as §1
# ScMyo3 = molecular target: ScMyo3
# Description: as §1
# ScMyo5 = molecular target: ScMyo5
# Description: as §1
# ScNbp2 = molecular target: ScNbp2
# Description: as §1
# ScPex13 = molecular target: ScPex13
# Description: as §1
# ScRvs167 = molecular target: ScRvs167
# Description: as §1
# ScSho1 = molecular target: ScSho1
# Description: as §1
# ScSla1-D1-D2 = molecular target: ScSla1-D1-D2
# Description: as §1
# ScSla1-D3 = molecular target: ScSla1-D3
# Description: as §1
# SpAbp1-D1 = molecular target: SpAbp1-D1
# Description: as §1
# SpBbc1 = molecular target: SpBbc1
# Description: as §1
# SpBzz1-D1 = molecular target: SpBzz1-D1
# Description: as §1
# SpBzz1-D2 = molecular target: SpBzz1-D2
# Description: as §1
# SpCyk3 = molecular target: SpCyk3
# Description: as §1
# SpHof1 = molecular target: SpHof1
# Description: as §1
# SpHof1-2 = molecular target: SpHof1-2
# Description: as §1
# SpHof1-3 = molecular target: SpHof1-3
# Description: as §1
# SpHse1 = molecular target: SpHse1
# Description: as §1
# SpLsb1 = molecular target: SpLsb1
# Description: as §1
# SpLsb4 = molecular target: SpLsb4
# Description: as §1
# SpMyo1 = molecular target: SpMyo1
# Description: as §1
# SpNbp2 = molecular target: SpNbp2
# Description: as §1
# SpPex13 = molecular target: SpPex13
# Description: as §1
# SpRvs167 = molecular target: SpRvs167
# Description: as §1
# SpSla1-D1-D2 = molecular target: SpSla1-D1-D2
# Description: as §1
# SpSla1-D3 = molecular target: SpSla1-D3
# Description: as §1
binder,measurement,setting,value
HGKRRAPLLLAKLDV,SPOT peptide array binding signal intensity,AgAbp1,19
same,SPOT peptide array binding signal intensity,AgBbc1,2
same,SPOT peptide array binding signal intensity,AgBem1-D1,26
same,SPOT peptide array binding signal intensity,AgBzz1-D1,82
same,SPOT peptide array binding signal intensity,AgBzz1-D2,34.5
same,SPOT peptide array binding signal intensity,AgCyk3,7
same,SPOT peptide array binding signal intensity,AgFus1,93
same,SPOT peptide array binding signal intensity,AgHof1,13.5
same,SPOT peptide array binding signal intensity,AgHse1,145
same,SPOT peptide array binding signal intensity,AgLsb1,≤ 0
same,SPOT peptide array binding signal intensity,AgLsb4,29.5
same,SPOT peptide array binding signal intensity,AgMyo5,3
same,SPOT peptide array binding signal intensity,AgNbp2,58
same,SPOT peptide array binding signal intensity,AgRvs167,6.67
same,SPOT peptide array binding signal intensity,AgSho1,6
same,SPOT peptide array binding signal intensity,AgSla1-D1-D2,94.5
same,SPOT peptide array binding signal intensity,AgSla1-D3,20
same,SPOT peptide array binding signal intensity,CaAbp1-D1,499
same,SPOT peptide array binding signal intensity,CaAbp1-D2,238
same,SPOT peptide array binding signal intensity,CaBbc1,57.8
same,SPOT peptide array binding signal intensity,CaBem1-D1,44
same,SPOT peptide array binding signal intensity,CaBzz1-D1,94
same,SPOT peptide array binding signal intensity,CaBzz1-D2,51.8
same,SPOT peptide array binding signal intensity,CaCyk3,37
same,SPOT peptide array binding signal intensity,CaFus1,312
same,SPOT peptide array binding signal intensity,CaHof1,≤ 0
same,SPOT peptide array binding signal intensity,CaHse1,7.75
same,SPOT peptide array binding signal intensity,CaLsb1,0.25
same,SPOT peptide array binding signal intensity,CaLsb4,26
same,SPOT peptide array binding signal intensity,CaMyo5,4
same,SPOT peptide array binding signal intensity,CaNbp2,1060
same,SPOT peptide array binding signal intensity,CaRvs167,7.67
same,SPOT peptide array binding signal intensity,CaRvs167-3,17.5
same,SPOT peptide array binding signal intensity,CaSho1,95
same,SPOT peptide array binding signal intensity,CaSla1-D1-D2,122
same,SPOT peptide array binding signal intensity,CaSla1-D3,8.75
same,SPOT peptide array binding signal intensity,ScAbp1,50
same,SPOT peptide array binding signal intensity,ScBbc1,12.2
same,SPOT peptide array binding signal intensity,ScBem1-D1,30
same,SPOT peptide array binding signal intensity,ScBzz1-D1,21.5
same,SPOT peptide array binding signal intensity,ScBzz1-D2,27
same,SPOT peptide array binding signal intensity,ScCyk3,102
same,SPOT peptide array binding signal intensity,ScFus1,136
same,SPOT peptide array binding signal intensity,ScHof1,0.5
same,SPOT peptide array binding signal intensity,ScHse1,732
same,SPOT peptide array binding signal intensity,ScLsb1,≤ 0
same,SPOT peptide array binding signal intensity,ScLsb2,≤ 0
same,SPOT peptide array binding signal intensity,ScLsb3,16.5
same,SPOT peptide array binding signal intensity,ScLsb4,≤ 0
same,SPOT peptide array binding signal intensity,ScMyo3,1
same,SPOT peptide array binding signal intensity,ScMyo5,5.5
same,SPOT peptide array binding signal intensity,ScNbp2,210
same,SPOT peptide array binding signal intensity,ScPex13,≤ 0
same,SPOT peptide array binding signal intensity,ScRvs167,11.3
same,SPOT peptide array binding signal intensity,ScSho1,186
same,SPOT peptide array binding signal intensity,ScSla1-D1-D2,126
same,SPOT peptide array binding signal intensity,ScSla1-D3,20.5
same,SPOT peptide array binding signal intensity,SpAbp1-D1,55
same,SPOT peptide array binding signal intensity,SpBbc1,0.5
same,SPOT peptide array binding signal intensity,SpBzz1-D1,204
same,SPOT peptide array binding signal intensity,SpBzz1-D2,≤ 0
same,SPOT peptide array binding signal intensity,SpCyk3,18
same,SPOT peptide array binding signal intensity,SpHof1,31.2
same,SPOT peptide array binding signal intensity,SpHof1-2,4.25
same,SPOT peptide array binding signal intensity,SpHof1-3,242
same,SPOT peptide array binding signal intensity,SpHse1,235
same,SPOT peptide array binding signal intensity,SpLsb1,≤ 0
same,SPOT peptide array binding signal intensity,SpLsb4,21.5
same,SPOT peptide array binding signal intensity,SpMyo1,2
same,SPOT peptide array binding signal intensity,SpNbp2,63.5
same,SPOT peptide array binding signal intensity,SpPex13,10
same,SPOT peptide array binding signal intensity,SpRvs167,≤ 0
same,SPOT peptide array binding signal intensity,SpSla1-D1-D2,≤ 0
same,SPOT peptide array binding signal intensity,SpSla1-D3,2
